Measurements from PubChem BioAssay.
The source made the active and inactive calls.

Tests used:
[1] = system: Human papillomavirus type 1a protein E7 (residues 44-93); experiment: small molecules binding HPV E7 44-93 – biochemical, small-molecule microarray, residues 44-93, 635 nm fluorescence, primary screen (AID 1108); conditions: fluorescence 635 nm, higher = more signal;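 note: E7 fragment applied at 1 µg/mL in TBST for 1 h at 4 C; score combines spot fluorescence with its signal to noise ratio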
[2] = hepatitis C replication reporter changes, two-sided – Huh7 cells, luciferase reporter, HCV replication inhibitor project, primary screen (AID 1109); conditions: Huh7 HCV replicon luciferase reporter, 48 h; higher = more signal;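 note: huh7 hepatoma cells harbouring a luciferase neomycin HCV replicon reporter; luciferase luminescence as measure of HCV replicon replication; test concentration not given here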
[3] = molecular target: Left-right determination factor 2 (Homo sapiens) (UniProt O00292); experiment: small molecules binding LEFTY2 protein – biochemical, small-molecule microarray, 635 nm fluorescence scan, primary screen (AID 1110); conditions: higher = more signal
Chain of Left-right determination factor 2 (Homo sapiens) (O00292 whole entry, looked up): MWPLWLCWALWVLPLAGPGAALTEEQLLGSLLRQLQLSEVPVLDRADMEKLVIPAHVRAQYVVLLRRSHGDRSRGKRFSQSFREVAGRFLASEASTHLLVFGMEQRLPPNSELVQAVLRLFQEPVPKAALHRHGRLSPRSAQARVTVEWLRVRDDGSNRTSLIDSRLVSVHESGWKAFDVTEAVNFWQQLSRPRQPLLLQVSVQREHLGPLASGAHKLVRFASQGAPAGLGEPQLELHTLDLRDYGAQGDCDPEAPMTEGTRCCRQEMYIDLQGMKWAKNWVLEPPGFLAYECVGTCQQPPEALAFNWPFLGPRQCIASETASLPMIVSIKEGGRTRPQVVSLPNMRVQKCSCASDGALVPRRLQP

[4] = molecular target: Calmodulin-1 (Homo sapiens) (UniProt P0DP23); experiment: small molecules binding calmodulin-1 with EGTA – biochemical, small-molecule microarray, Cy5-labelled CALM1, profiling panel (AID 1111); conditions: Cy5-CALM1 binding fluorescence, higher = more signal;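 note: labelled calmodulin applied in Tris saline Tween buffer holding calcium plus EGTA and DTT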
[5] = molecular target: Calmodulin-1 (Homo sapiens) (UniProt P0DP23); experiment: small molecules binding Ca-loaded calmodulin-1 – biochemical, small-molecule microarray, Cy5-labelled CALM1, plus calcium, artefact control for SMM control-protein annotation, profiling panel (AID 1112); conditions: Cy5-CALM1 binding fluorescence, higher = more signal;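 note: score merges spot fluorescence with signal to noise from triplicate slides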
[6] = probe aWnt5a binding to arrayed compounds – biochemical, biotinylated probe, 635/667 nm fluorescence, primary screen (AID 1113); conditions: small-molecule microarray, higher = more signal;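 note: score merges 667 nm fluorescence intensity with signal-to-noise per printed feature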
[7] = probe aShh binding to arrayed compounds – biochemical, biotinylated probe, 635/667 nm fluorescence, primary screen (AID 1114); conditions: small-molecule microarray, higher = more signal;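 note: probe is biotin-labelled aShh protein from a stem cell growth factor screen; measures binding of labelled protein to compounds printed on the slide; score merges feature fluorescence at 667 nm with signal-to-noise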
[8] = probe aNog binding to arrayed compounds – biochemical, biotinylated probe, 635/667 nm fluorescence, primary screen (AID 1115); conditions: small-molecule microarray, higher = more signal;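 note: probe is biotinylated aNog protein used at 0.15 µg/mL for 1 h at 4 C; z-score combines 667 nm fluorescence of each spot with its signal to noise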
[9] = molecular target: Torsin-1A-interacting protein 1 (Homo sapiens) (UniProt Q5JTV8); experiment: compound microarray binding of lysate hLAP1 – cell lysate, small-molecule microarray, COS7 lysate, 635/667 nm fluorescence, primary screen (AID 1116); conditions: 635 nm fluorescence, higher = more signal
Chain of Torsin-1A-interacting protein 1 (Homo sapiens) (Q5JTV8 whole entry, looked up): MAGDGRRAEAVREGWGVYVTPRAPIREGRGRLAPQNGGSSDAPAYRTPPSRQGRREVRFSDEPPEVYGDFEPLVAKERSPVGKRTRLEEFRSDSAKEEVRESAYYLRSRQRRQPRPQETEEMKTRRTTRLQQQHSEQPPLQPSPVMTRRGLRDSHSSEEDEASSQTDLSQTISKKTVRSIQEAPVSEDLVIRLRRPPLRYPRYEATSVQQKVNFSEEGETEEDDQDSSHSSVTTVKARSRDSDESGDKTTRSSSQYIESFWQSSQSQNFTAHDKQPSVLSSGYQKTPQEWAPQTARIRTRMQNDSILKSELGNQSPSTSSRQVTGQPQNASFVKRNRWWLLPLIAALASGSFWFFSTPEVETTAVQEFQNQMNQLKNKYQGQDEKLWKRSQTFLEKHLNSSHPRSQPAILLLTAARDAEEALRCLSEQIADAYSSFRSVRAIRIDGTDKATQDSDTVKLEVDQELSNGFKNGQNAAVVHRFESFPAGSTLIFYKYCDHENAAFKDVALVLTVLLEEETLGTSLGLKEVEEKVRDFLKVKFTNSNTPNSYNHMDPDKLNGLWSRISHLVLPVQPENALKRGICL

[10] = molecular target: Alpha-bungarotoxin (Bungarus multicinctus) (UniProt P60615); experiment: compounds binding labelled alpha-BTX control protein – biochemical, small-molecule microarray, Alexa647 label, 635/667 nm fluorescence, artefact control for SMM control protein annotation, profiling panel (AID 1117); conditions: alpha-BTX-A647 binding fluorescence, higher = more signal
Chain of Alpha-bungarotoxin (Bungarus multicinctus) (P60615 whole entry, looked up): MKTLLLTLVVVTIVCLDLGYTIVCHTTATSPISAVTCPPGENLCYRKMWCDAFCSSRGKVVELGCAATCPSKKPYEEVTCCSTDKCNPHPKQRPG

Albumin (Bos taurus) = Albumin (Bos taurus) (UniProt P02769); experiment: compounds binding labelled BSA control protein – biochemical, small-molecule microarray, Alexa647 label, 635/667 nm fluorescence, artefact control for SMM control protein annotation, profiling panel (AID 1118); conditions: BSA-A647 binding, fluorescence 635 nm, higher = more signal;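 note: score merges 667 nm emission intensity and signal-to-noise per printed compound spot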
Chain of Albumin (Bos taurus) (P02769 whole entry, looked up): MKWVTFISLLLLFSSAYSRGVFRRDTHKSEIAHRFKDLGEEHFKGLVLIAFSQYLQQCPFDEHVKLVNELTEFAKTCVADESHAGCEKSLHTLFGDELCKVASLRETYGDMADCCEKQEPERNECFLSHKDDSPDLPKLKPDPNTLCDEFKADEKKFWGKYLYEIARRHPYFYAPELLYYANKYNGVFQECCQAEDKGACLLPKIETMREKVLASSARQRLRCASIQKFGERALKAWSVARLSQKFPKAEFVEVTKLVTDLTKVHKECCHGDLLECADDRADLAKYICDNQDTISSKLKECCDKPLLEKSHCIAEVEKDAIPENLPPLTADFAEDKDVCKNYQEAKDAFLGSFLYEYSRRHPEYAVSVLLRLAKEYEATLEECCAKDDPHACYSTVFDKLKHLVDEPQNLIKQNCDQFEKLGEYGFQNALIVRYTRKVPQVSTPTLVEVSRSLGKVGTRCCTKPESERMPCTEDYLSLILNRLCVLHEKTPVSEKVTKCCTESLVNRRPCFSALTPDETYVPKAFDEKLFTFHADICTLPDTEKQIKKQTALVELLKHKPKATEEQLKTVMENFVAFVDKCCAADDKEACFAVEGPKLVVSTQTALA

[11] = probe aXIP binding to arrayed compounds – biochemical, NeuroSMM set, 635/667 nm fluorescence, primary screen (AID 1119); conditions: small-molecule microarray, higher = more signal, called active from +8 up or from −8 down;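 note: probe is the protein aXip251-270 applied at 1 µg/mL to compound-printed slides; binding of probe to printed compounds measured as 667 nm fluorescence plus signal to noise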
[12] = probe aNOTCH3 binding on compound microarray – biochemical, small-molecule microarray, 635/667 nm fluorescence, primary screen (AID 1120); conditions: higher = more signal;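 note: probe is a biotin-tagged antibody raised against NOTCH3 rather than NOTCH3 protein; score merges spot fluorescence near 667 nm with spot signal to noise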
[13] = probe aNOTCH2 binding on compound microarray – biochemical, small-molecule microarray, 635/667 nm fluorescence, primary screen (AID 1121); conditions: higher = more signal;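 note: score merges feature fluorescence read at 667 nm with its signal to noise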
[14] = molecular target: Carbonic anhydrase 2 (Homo sapiens) (UniProt P00918); experiment: compounds binding carbonic anhydrase 2 – biochemical, small-molecule microarray, Alexa647-labelled CAII, profiling panel (AID 1122); conditions: CAII-A647 binding fluorescence, higher = more signal
[15] = COS7 lysate on small-molecule microarray, probe aHis, 635 nm (AID 1123); conditions: COS7 cell lysate, fluorescence, higher = more signal;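 note: z-score combines 667nm fluorescence intensity with signal-to-noise per printed compound spot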
[16] = probe aLAP1 signal on lysate-treated microarray – cell lysate, small-molecule microarray, COS7 lysate, primary screen (AID 1124); conditions: probe aLAP1, fluorescence, higher = more signal;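 note: lysate comes from COS7 cells expressing LAP1 and is applied at 0.3 µg/mL; score merges spot fluorescence near 667 nm with signal-to-noise over triplicate slides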
Sam68 (KHDRBS1) = experiment: compounds binding KHDRBS1 protein – biochemical, small-molecule microarray, 635 nm fluorescence, primary screen (AID 1125); conditions: higher = more signal;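 note: score merges 667 nm channel intensity with signal to noise over triplicate slides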
[17] = system: Chordin-like protein 2 (CHRDL2); experiment: compounds binding chordin-like 2 – biochemical, small-molecule microarray, 635 nm fluorescence, primary screen (AID 1126); conditions: fluorescence 635 nm, higher = more signal;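 note: printed compound slides probed with Chrdl2 protein at 4 µg/mL for 1 h at 4 C; score merges 667 nm emission intensity with signal to noise over three replicate slides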
[18] = molecular target: Concanavalin-A (Canavalia ensiformis) (UniProt P02866); experiment: compounds binding concanavalin A lectin – biochemical, small-molecule microarray, Alexa647 label, 635 nm, artefact control for SMM control protein annotation, primary screen (AID 1127); conditions: ConA-A647 binding fluorescence, higher = more signal;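 note: z combines 667 nm emission intensity with signal-to-noise across three replicate slides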
Chain of Concanavalin-A (Canavalia ensiformis) (P02866 whole entry, looked up): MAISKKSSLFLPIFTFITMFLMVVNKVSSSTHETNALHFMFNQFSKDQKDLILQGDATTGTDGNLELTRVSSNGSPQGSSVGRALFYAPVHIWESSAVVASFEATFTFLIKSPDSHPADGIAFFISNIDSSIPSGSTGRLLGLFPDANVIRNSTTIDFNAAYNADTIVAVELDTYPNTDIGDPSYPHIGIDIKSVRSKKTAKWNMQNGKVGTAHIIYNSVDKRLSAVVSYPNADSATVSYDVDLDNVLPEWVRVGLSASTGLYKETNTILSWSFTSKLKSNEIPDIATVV

SMILES	composite z-score [1]	z-score [2]	composite z-score [3]	composite z-score [4]	composite z-score [5]	composite z-score [6]	composite z-score [7]	composite z-score [8]	composite z-score [9]	composite z-score [10]	composite z-score (Albumin (Bos taurus))	composite Z-score [11]	composite z-score [12]	composite z-score [13]	composite z-score [14]	composite z-score [15]	composite z-score [16]	composite z-score (Sam68 (KHDRBS1))	composite z-score [17]	composite z-score [18]
NC(=O)[C@H]1[C@@H]2C(=O)O[C@@H](c3ccccc3)[C@@H](c3ccccc3)N2[C@@H](c2ccc(O)cc2)[C@]12C(=O)Nc1ccc(C#CC3(O)CCCCCC3)cc12	1.45	-2.61	0.6	0.861	-0.227	-0.12	0.534	-0.327	1.49	1.49	0.0474	0.467 (inactive)	0.205	-0.0859	0.51	2.63	0.807	1.29	0.412	1.12
O=[N+]([O-])c1ccc(C[n+]2ccc(-c3ccc(CO)cc3)cc2)o1	0.418	0.007	0.187	-0.165	0.451	-0.001	0.172	0.327	1.12	1.49	0.904	0.289 (inactive)	-0.0043	-0.0485	0.885	1.13	1.2	0.649	0.768	0.648
C=CCNC(=O)[C@H]1[C@@H]2C(=O)O[C@@H](c3ccccc3)[C@@H](c3ccccc3)N2[C@@H](c2ccc(OCCO)cc2)[C@]12C(=O)N(C(=O)OCCOC)c1ccc(C#CC3=CCCCC3)cc12	-0.192	-1.94	0.652	1.28	0.171	0.0243	0.0141	-0.038	2.23	2.5	0.401	0.495 (inactive)	0.0813	-0.109	0.643	1.34	0.737	1.31	0.399	1.12
CC(C)(C)OC(=O)CC[C@]1(C(=O)O)COC(c2ccc(OCCCO)cc2)=N1	0.191	0.0847	-0.225	0.155	0.568	0.105	0.0326	0.609	0.672	-0.582	0.374	-0.0004 (inactive)	0.102	-0.0966	0.803	1.11	-0.156	-1.05	-1.92	0.135
C=CCOC(=O)[C@H]1[C@@H]2C(=O)O[C@@H](c3ccccc3)[C@@H](c3ccccc3)N2[C@@H](c2ccc(OCCOC(=O)[C@H]3C[C@H]4C(=O)N[C@@H](CCCCN(C)C)C(=O)N4[C@H]3c3ccc(O)cc3)cc2)[C@]12C(=O)Nc1ccccc12	1.36	-0.917	0.823	0.724	-0.707	-0.0539	-0.157	-0.206	0.876	0.0397	-0.144	-0.168 (inactive)	0.272	-0.185	0.415	1.48	0.0568	1.29	1.21	1.1
COc1ccc(C#Cc2ccc3c(c2)[C@]2(C(=O)N3)[C@H](c3ccc(OCCO)cc3)N3[C@H](c4ccccc4)[C@H](c4ccccc4)OC(=O)[C@H]3[C@@H]2C(=O)N2CCN(c3ncccn3)CC2)cc1	1.25	-1.18	0.201	1.91	0.722	-0.252	-0.262	-0.474	0.45	0.235	0.716	-0.912 (inactive)	-0.156	-0.157	0.39	0.873	0.324	0.514	-0.233	1.04
COc1cccc(C[C@H]2C[C@@H](CO[Si](C(C)C)(C(C)C)C(C)C)N3C(=O)[C@]4(C(C)=O)O[C@]23[C@H]2C(=O)N(C)C(=O)[C@H]24)c1	1.01	-3.15	0.717	0.293	-0.23	-0.0721	0.138	-0.158	0.102	0.866	0.614	-0.12 (inactive)	-0.0647	-0.148	-0.0064	0.0217	-0.274	1.14	0.403	0.98
COCCCNC(=O)[C@@]1(Cc2ccccc2N=[N+]=[N-])N=C(c2ccc(OCCCO)cc2)O[C@H]1c1ccccc1CN=[N+]=[N-]	1.44	-2.86	0.0627	0.941	0.0507	0.0676	0.551	1.47	1.54	1.71	0.771	0.103 (inactive)	0.315	0.034	0.697	2.69	0.565	1.29	-0.508	1.01
COCCCNC(=O)[C@@]1(Cc2ccccc2I)c2ccccc2C(=O)N(Cc2ccccc2Cl)[C@H]1c1ccc(CO)cc1	1.16	-1.36	0.365	1.32	0.101	0.0101	-0.154	-0.364	0.164	0.752	0.681	0.432 (inactive)	-0.0492	-0.139	0.344	0.184	0.438	0.902	-0.105	0.752
COCCOC(=O)N1C(=O)[C@@]2(c3cc(C#Cc4ccc(OC)cc4)ccc31)[C@H](c1ccc(OCCO)cc1)N1[C@H](c3ccccc3)[C@H](c3ccccc3)OC(=O)[C@H]1[C@@H]2C(N)=O	1.32	-2.33	0.701	2.09	0.451	-0.0792	0.296	0.683	1.36	2.23	0.641	0.498 (inactive)	0.132	-0.0404	0.573	0.441	0.617	1.35	0.488	1.16
COc1ccc(C#Cc2ccc3c(c2)[C@]2(C(=O)N3)[C@H](C(N)=O)[C@H]3C(=O)O[C@H](c4ccccc4)[C@H](c4ccccc4)N3[C@@H]2c2ccc(O)cc2)cc1	1.48	-2.51	0.422	0.539	0.686	-0.12	-0.0904	-0.215	1.09	1.05	0.49	0.312 (inactive)	-0.0947	-0.148	0.414	2.27	0.211	0.902	-0.0806	0.985
